# Data as given in the supplement of paper PMC10981050.
# Where “and” joins values, the source holds several entries; their conditions need not be identical. Equal values may be shown once. Where a name gives a salt, the structure may show the parent alone.
# Legend:
# Experiment in all cases: cell viability relative to vehicle control; higher = less cytotoxic
# Conditions in all cases: 10 µM
# K562 = test system: K562
# How it was run: (§1)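 CRISPR-edited mutant clones and isogenic wild-type clones from four leukaemia lines were screened against Selleck bioactive, kinase and epigenetic probe libraries, with identity-inconsistent compounds excluded. Each compound was acoustically dispensed at a single 10 µM dose into 384-well plates holding 2000 cells in 50 µL medium per well. After 48 h the supernatant was removed and CellTiter-Glo luminescence was read. Viability was expressed as percent of the on-plate vehicle control and analysed in Genedata Screener.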
# MARIMO = test system: MARIMO
# How it was run: as §1
# MOLM14 = test system: MOLM14
# How it was run: as §1
# OCI-AML2 = test system: OCI-AML2
# How it was run: as §1
SMILES,cell viability (K562; SRSF2 genotype: SRSF2 P95H/wt),cell viability (K562; SRSF2 genotype: SRSF2 wt/wt) [%],cell viability (MARIMO; SRSF2 genotype: SRSF2 P95H/wt) [%],cell viability (MARIMO; SRSF2 genotype: SRSF2 wt/wt) [%],cell viability (MOLM14; SRSF2 genotype: SRSF2 P95H/wt) [%],cell viability (MOLM14; SRSF2 genotype: SRSF2 wt/wt) [%],cell viability (OCI-AML2; SRSF2 genotype: P95H/wt) [%],cell viability (OCI-AML2; SRSF2 genotype: wt/wt) [%]
CC1OC(OC2C(CO)OC(OCC3OC(OC(=O)C45CCC(C)(C)CC4C4=CCC6C7(C)CCC(OC8OCC(O)C(O)C8O)C(C)(CO)C7CCC6(C)C4(C)CC5)C(O)C(O)C3O)C(O)C2O)C(O)C(O)C1O (configuration not stated) [Hederacoside D],98.3% and 104%,101,95.7,103,105,99.3,97,103
Cc1noc(-c2ccc(CSCCC(=O)O)cc2)c1NC(=O)OC(C)c1ccccc1Cl (configuration not stated),106% and 105%,104,101,113,104,102,104,111
COC(=O)Nc1nc2cc(C(=O)c3ccc(F)cc3)ccc2[nH]1 [Flubendazole (Flutelmium)],18.9% and 30.8%,27.6,9.3,12,8.51,43.1,6.97,11
CC1(C)C=C(CN2C/C(=C\c3ccc(F)cc3)C(=O)/C(=C/c3ccc(F)cc3)C2)C(C)(C)N1O,1.83% and 3.61%,1.04,0.52,1.15,0.27,0.28,0.24,0.32
CCCCC[C@](C)(O)/C=C/[C@@H]1[C@@H](C/C=C\CCCC(=O)O)[C@@H](O)C[C@H]1O [Carboprost],110% and 101%,102,97.5,91.1,78.8,99.7,90.3,90.1
CCCC1CC(C(=O)NC(C(C)Cl)C2OC(SC)C(O)C(O)C2O)N(C)C1 (configuration not stated) [Clindamycin alcoholate],104% and 98%,102,98.5,107,103,108,107,98.6
CCn1cc(C(=O)O)c(=O)c2cc(F)c(N3CCNCC3)nc21 [Enoxacin (Penetrex)],111% and 106%,108,109,111,105,110,112,105
"CC(C)(C)C#Cc1cc(N(C(=O)[C@H]2CC[C@H](C)CC2)[C@H]2CC[C@H](O)CC2)c(C(=O)O)s1 [Lomibuvir (VX-222, VCH-222)]",108% and 102%,107,113,115,109,106,124,120
Cc1cnc(Nc2ccc(OCCN3CCCC3)cc2)nc1Nc1cccc(S(=O)(=O)NC(C)(C)C)c1,1.46% and 2.3%,2.29,6.76,10.9,0.67,0.58,0.71,1.39
CCc1c(C(=O)NCCc2ccc(N3CCCCC3)cc2)[nH]c2ccc(Cl)cc12,107% and 104%,111,106,108,85.4,102,112,107
"COc1ccc2c(c1)c(CC(=O)O)c(C)n2C(=O)c1ccc(Cl)cc1 [Indomethacin (Indocid, Indocin)]",98.6% and 106%,105,110,107,106,107,117,114
C=C(C)[C@@H]1CC[C@]2(C(=O)O)CC[C@]3(C)[C@H](CC[C@@H]4[C@@]5(C)CC[C@H](O)[C@@](C)(CO)[C@@H]5CC[C@]43C)[C@@H]12 [23-Hydroxybetulinic acid],93.7% and 96.8%,91.1,96.6,107,100,103,103,109
CC(C)n1ncnc1-c1cn2c(n1)-c1ccc(O[C@@H](C)C(N)=O)cc1OCC2,103% and 99.5%,105,48.3,46.3,50.9,62.9,18.5,34.3
CCCCc1oc2ccc(NS(C)(=O)=O)cc2c1C(=O)c1ccc(OCCCN(CCCC)CCCC)cc1 [Dronedarone HCl (Multaq)],0.8% and 0.71%,0.61,0.56,0.71,0.53,0.6,0.5,0.55
CC(C)n1nc(-c2ccc3oc(N)nc3c2)c2c(N)ncnc21,31.8% and 31.3%,29.9,37.9,32.7,13.6,15.8,6.33,12
CC(=O)OCC(CCn1cnc2cnc(N)nc21)COC(C)=O [Famciclovir (Famvir)],103% and 95.1%,90.8,99.7,104,99.3,97.5,94.7,98
Cc1ccc(S(=O)(=O)c2ccc([N+](=O)[O-])o2)cc1,0.16% and 0.25%,0.18,0.21,0.25,0.19,0.2,0.21,0.26
NS(=O)(=O)Cc1noc2ccccc12 [Zonisamide],90.4% and 88.2%,89.5,85,98,91.8,90.3,84.7,95.2
"O=C(Nc1ccc2c(O)cc(S(=O)(=O)O)cc2c1)Nc1ccc2c(O)cc(S(=O)(=O)O)cc2c1 [AMI-1, free acid]",105% and 92.6%,109,100,110,103,108,109,112
